Assay results published in PubChem BioAssay AID1159580 (chemical genetic matrix, 2015).
In all, about 5,500 compounds went through this assay and about 2,000 (36%) were called active. Inconclusive results (about 18%) are left out. The list shows a part of the results. Values without a mark were called inactive. No stated cut-off is given here; in the data, active means normalized growth mostly below about 0.91 (no sharp cut-off); inconclusive means no clear call, values can overlap the other calls; inactive means mostly above about 0.92.

Assay: chemical genetic growth profiling, strain panel (AID 1159580);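 further: tested at 20 µM; growth read once vehicle control cultures reached saturation at 30 °C; 1 = growth at the plate median or of vehicle wells; lower values mean less growth of the strain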
Details: growth OD
[1] = S. cerevisiae deletion strains, locus YAL013W, strain DEP1, hits give low values
[2] = S. cerevisiae deletion strains, locus YBR229C, strain ROT2, hits give low values
[3] = S. cerevisiae deletion strains, locus YDL101C, strain DUN1, hits give low values
[4] = S. cerevisiae deletion strains, locus YDL134C, strain PPH21, hits give low values
[5] = S. cerevisiae deletion strains, locus YDR150W, strain NUM1, hits give low values
[6] = S. cerevisiae deletion strains, locus YEL061C, strain CIN8, hits give low values
[7] = S. cerevisiae deletion strains, locus YGR078C, strain PAC10, hits give low values
[8] = S. cerevisiae deletion strains, locus YHR030C, strain SLT2, hits give low values
[9] = S. cerevisiae deletion strains, locus YHR087W, strain rtc3, hits give low values
[10] = S. cerevisiae deletion strains, locus YJR043C, strain POL32, hits give low values
[11] = S. cerevisiae deletion strains, locus YJR075W, strain HOC1, hits give low values
[12] = S. cerevisiae deletion strains, locus YKL190W, strain CNB1, hits give low values
[13] = S. cerevisiae deletion strains, locus YLR039C, strain RIC1, hits give low values
[14] = S. cerevisiae deletion strains, locus YLR058C, strain SHM2 (second series), hits give low values
[15] = S. cerevisiae deletion strains, locus YLR085C, strain ARP6, hits give low values
[16] = S. cerevisiae deletion strains, locus YLR262C, strain YPT6, hits give low values
[17] = S. cerevisiae deletion strains, locus YML094W, strain GIM5, hits give low values
[18] = S. cerevisiae deletion strains, locus YMR219W, strain ESC1, hits give low values
[19] = S. cerevisiae deletion strains, locus YMR263W, strain SAP30, hits give low values
[20] = S. cerevisiae deletion strains, locus YNL153C, strain GIM3, hits give low values
[21] = S. cerevisiae deletion strains, locus YNL298W, strain CLA4 (second series), hits give low values
[22] = S. cerevisiae deletion strains, locus YNL322C, strain KRE1, hits give low values
[23] = S. cerevisiae deletion strains, locus YNR030W, strain Alg12, hits give low values
[24] = S. cerevisiae deletion strains, locus YPL055C, strain LGE1, hits give low values
[25] = S. cerevisiae deletion strains, locus YPL241C, strain CIN2, hits give low values
[26] = S. cerevisiae deletion strains, locus YPR135W, strain CTF4, hits give low values

SMILES: CSC(=NS(=O)(=O)c1ccccc1)SC
- normalized growth [1]: 0.985
- normalized growth [2]: 0.979
- normalized growth [3]: 0.98
- normalized growth [4]: 1.01
- normalized growth [5]: 0.938
- normalized growth [6]: 1.03
- normalized growth [7]: 0.985
- normalized growth [8]: 0.83
- normalized growth [9]: 1.02
- normalized growth (S. cerevisiae deletion strains, locus YJL187C, strain SWE1, hits give low values): 1
- normalized growth [10]: 0.96
- normalized growth [11]: 0.977
- normalized growth [12]: 1
- normalized growth [13]: 0.595 (active)
- normalized growth [14]: 0.987
- normalized growth [15]: 0.901
- normalized growth [16]: 0.513 (active)
- normalized growth [17]: 0.921
- normalized growth [18]: 0.995
- normalized growth [19]: 0.974
- normalized growth [20]: 1
- normalized growth [21]: 1.02
- normalized growth [22]: 0.971
- normalized growth [23]: 0.989
- normalized growth [24]: 0.978
- normalized growth [25]: 0.945
- normalized growth [26]: 0.941

SMILES: COc1ccc(C(C)=O)cc1CSC(=NS(=O)(=O)c1ccccc1)Nc1cccc(F)c1
- normalized growth [1]: 1.01
- normalized growth [2]: 0.993
- normalized growth [3]: 0.988
- normalized growth [4]: 0.994
- normalized growth [5]: 0.913
- normalized growth [6]: 0.974
- normalized growth [7]: 1.02
- normalized growth [8]: 0.944
- normalized growth [9]: 0.981
- normalized growth [10]: 1.01
- normalized growth [11]: 0.981
- normalized growth [12]: 0.984
- normalized growth [13]: 0.876
- normalized growth [14]: 1
- normalized growth [15]: 0.921
- normalized growth [16]: 0.915
- normalized growth [17]: 0.973
- normalized growth [18]: 0.999
- normalized growth [19]: 0.998
- normalized growth (S. cerevisiae deletion strains, locus YMR307W, strain GAS1, hits give low values): 0.737
- normalized growth [20]: 1.03
- normalized growth [21]: 0.963
- normalized growth [22]: 0.98
- normalized growth [23]: 0.952
- normalized growth [24]: 1.02
- normalized growth [25]: 0.983
- normalized growth [26]: 1.03
- normalized growth (S. cerevisiae strains, strain wild type, hits give low values): 0.988
